Test results taken from PubChem BioAssay (NCATS).
“And” between values parts separate entries of the source, which are not always exact repeats. Equal entries are not always repeated. Results filed as inconclusive are left out. The source made the active and inactive calls. Unless noted, the call rests on the fitted dose curve.

Legend:
[1] = molecular target: Androgen receptor (Homo sapiens) (UniProt P10275); assay: qHTS assay for small molecule agonists of androgen receptor signaling (AID 588515; active means well fitted curve in the direction sought with a large enough effect in the signal ratio, with a control signal flat; the % refers to the signal ratio; further: on the % scale 0 is the no-effect control and ±100 the full control effect); conditions: AR-UAS-bla HEK293, beta-lactamase ratio, agonist 16 h; stronger effect = higher value
Sequence of Androgen receptor (Homo sapiens) (P10275 whole entry, looked up): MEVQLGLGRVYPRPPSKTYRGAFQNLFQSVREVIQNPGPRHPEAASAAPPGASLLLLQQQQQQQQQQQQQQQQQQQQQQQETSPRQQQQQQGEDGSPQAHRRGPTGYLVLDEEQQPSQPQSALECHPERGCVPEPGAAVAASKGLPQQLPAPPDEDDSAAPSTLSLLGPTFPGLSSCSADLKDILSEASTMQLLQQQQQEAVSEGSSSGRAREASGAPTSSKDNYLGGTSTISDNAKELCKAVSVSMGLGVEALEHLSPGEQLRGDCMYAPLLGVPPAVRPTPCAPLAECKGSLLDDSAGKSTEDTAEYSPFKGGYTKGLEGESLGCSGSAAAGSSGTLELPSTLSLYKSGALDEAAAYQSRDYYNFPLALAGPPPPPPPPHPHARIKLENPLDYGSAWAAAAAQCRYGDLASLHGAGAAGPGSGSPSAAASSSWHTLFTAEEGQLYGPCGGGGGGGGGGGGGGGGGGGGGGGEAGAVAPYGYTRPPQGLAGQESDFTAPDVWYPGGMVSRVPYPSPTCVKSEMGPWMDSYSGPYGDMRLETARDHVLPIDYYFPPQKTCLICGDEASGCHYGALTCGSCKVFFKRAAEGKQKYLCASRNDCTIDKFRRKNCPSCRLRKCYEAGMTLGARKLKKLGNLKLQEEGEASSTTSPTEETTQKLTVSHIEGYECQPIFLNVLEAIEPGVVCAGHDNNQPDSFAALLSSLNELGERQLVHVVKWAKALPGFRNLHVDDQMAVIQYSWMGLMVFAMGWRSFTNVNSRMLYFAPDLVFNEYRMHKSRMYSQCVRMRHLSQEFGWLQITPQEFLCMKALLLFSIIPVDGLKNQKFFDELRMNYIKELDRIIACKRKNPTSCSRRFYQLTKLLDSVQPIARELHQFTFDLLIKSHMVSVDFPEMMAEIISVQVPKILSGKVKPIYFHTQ
Summary of the method: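 EC50 and efficacy came from Hill fits of titrations (up to 92 uM) normalized to 30 nM R1881 as 100% and DMSO as 0%. Compound exposure was 16 h at 37 C on AR-UAS-bla HEK293 cells, with a 405/460/530 nm CCF4 fluorescence read.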

[2] = molecular target: Androgen receptor (Homo sapiens) (UniProt P10275); assay: qHTS assay for small molecule antagonists of androgen receptor signaling (AID 588516; active means well fitted curve in the direction sought with a large enough effect in the signal ratio, with a control signal flat, not every such curve was filed as active; the % refers to the signal ratio; further: on the % scale 0 is the no-effect control and ±100 the full control effect); conditions: AR-UAS-bla HEK293, beta-lactamase ratio, antagonist mode, 16 h; series mostly up to 76.8 µM
Summary of the method: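 HEK293 AR-UAS-bla cells, 10% dialyzed FBS medium; cpd titration + R1881 10 nM final, 16 h 37 C; CCF4 2 h RT; FRET ratio; IC50/efficacy via Hill fit.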

[3] = molecular target: Bile acid receptor (Homo sapiens) (UniProt Q96RI1); assay: qHTS assay for small molecule agonists of farnesoid X receptor signaling (AID 588527); conditions: HEK293T FXR-UAS-bla, beta-lactamase ratio, 16 h; activation: stronger effect = higher value;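 further: 0% = vehicle basal and 100% = reference agonist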
Sequence of Bile acid receptor (Homo sapiens) (Q96RI1 whole entry, looked up): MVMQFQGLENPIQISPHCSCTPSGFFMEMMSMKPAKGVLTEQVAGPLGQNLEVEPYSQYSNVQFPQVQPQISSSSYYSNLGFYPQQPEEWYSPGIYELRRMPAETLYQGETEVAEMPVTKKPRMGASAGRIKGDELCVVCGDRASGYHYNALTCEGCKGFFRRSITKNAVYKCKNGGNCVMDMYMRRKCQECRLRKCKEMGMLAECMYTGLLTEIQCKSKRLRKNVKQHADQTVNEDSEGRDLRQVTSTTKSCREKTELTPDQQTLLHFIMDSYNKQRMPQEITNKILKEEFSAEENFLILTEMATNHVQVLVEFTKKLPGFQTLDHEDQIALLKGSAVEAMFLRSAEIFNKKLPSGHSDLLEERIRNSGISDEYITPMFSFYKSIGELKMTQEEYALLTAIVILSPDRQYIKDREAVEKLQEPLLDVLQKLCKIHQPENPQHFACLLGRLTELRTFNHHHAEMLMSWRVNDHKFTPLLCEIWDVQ
Summary of the method: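 Agonist-mode beta-lactamase reporter in GeneBLAzer FXR-UAS-bla HEK293T cells, titration up to 92 uM, 16 h exposure at 37 C, CCF4 fluorescence. Response scaled to DMSO (0%) and 100 uM chenodeoxycholic acid (100%), then Hill-fitted for EC50 and efficacy.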

[4] = molecular target: Peroxisome proliferator-activated receptor gamma (Homo sapiens) (UniProt P37231); assay: qHTS assay for small molecule antagonists of peroxisome proliferator-activated receptor gamma signaling (AID 588537; active means well fitted inhibition curve with a large enough effect in the signal ratio, with a control signal flat, not every such curve was filed as active; the % refers to the signal ratio;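 further: reporter cells co-stimulated with 50 nM rosiglitazone agonist during compound treatment; % of control where 0% means no effect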); conditions: HEK293 PPARg-UAS-bla, beta-lactamase ratio, antagonist mode; series mostly up to 76.8 µM
Sequence of Peroxisome proliferator-activated receptor gamma (Homo sapiens) (P37231 whole entry, looked up): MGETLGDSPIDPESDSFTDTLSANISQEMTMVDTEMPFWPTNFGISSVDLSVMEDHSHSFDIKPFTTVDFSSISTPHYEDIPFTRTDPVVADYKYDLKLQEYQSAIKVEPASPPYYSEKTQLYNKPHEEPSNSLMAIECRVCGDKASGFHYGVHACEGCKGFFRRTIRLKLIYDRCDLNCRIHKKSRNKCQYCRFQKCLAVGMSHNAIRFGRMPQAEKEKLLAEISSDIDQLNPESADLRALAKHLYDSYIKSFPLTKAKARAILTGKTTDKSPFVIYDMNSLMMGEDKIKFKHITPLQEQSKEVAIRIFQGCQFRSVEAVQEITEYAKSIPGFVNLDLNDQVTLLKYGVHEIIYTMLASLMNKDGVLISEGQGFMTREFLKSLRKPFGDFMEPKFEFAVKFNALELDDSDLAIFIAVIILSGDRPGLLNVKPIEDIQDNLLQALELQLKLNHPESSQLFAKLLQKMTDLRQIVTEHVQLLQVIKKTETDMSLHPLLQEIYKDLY
Summary of the method: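 Step one: plate 3000 HEK293 UAS-bla cells per well in medium with 1% stripped serum and hold 6-6.5 h at 37 C. Step two: add compound and 50 nM agonist for 16 h. Step three: CCF4 loading, fluorescence read.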

[5] = molecular target: Retinoic acid receptor RXR-alpha (Homo sapiens) (UniProt P19793); assay: qHTS assay for small molecule agonists of retinoid X receptor alpha signaling (AID 588544); conditions: HEK293T RXRa-UAS-bla, beta-lactamase reporter, 18 h; series mostly up to 76.7 µM;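 further: 0% = DMSO basal wells and 100% = reference agonist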
Sequence of Retinoic acid receptor RXR-alpha (Homo sapiens) (P19793 whole entry, looked up): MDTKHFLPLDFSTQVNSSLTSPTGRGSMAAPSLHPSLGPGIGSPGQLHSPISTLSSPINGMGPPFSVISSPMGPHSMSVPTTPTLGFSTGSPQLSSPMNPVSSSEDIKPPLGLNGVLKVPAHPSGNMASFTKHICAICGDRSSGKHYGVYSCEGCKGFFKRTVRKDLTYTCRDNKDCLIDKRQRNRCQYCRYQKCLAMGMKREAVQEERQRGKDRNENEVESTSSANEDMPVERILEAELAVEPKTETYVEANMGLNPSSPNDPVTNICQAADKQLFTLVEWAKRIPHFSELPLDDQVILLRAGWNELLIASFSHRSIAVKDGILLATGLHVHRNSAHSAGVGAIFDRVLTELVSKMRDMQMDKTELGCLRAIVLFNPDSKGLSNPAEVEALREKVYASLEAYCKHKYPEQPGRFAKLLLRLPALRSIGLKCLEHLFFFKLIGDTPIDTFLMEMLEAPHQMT

[6] = qHTS assay for small molecule agonists of the antioxidant response element (ARE) signaling pathway (AID 651741; active means well fitted activation curve with a large enough effect in the signal ratio; the % refers to the signal ratio; further: potency means the concentration at half of the fitted maximal effect; on activation: % of control where 0% means no effect); conditions: HepG2 ARE-bla reporter, beta-lactamase FRET ratio, 16 h; series mostly up to 96 µM
Summary of the method: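 HepG2 ARE-bla cells plated at 2,000 cells/well and incubated 5 h at 37 C/5% CO2 received 23 nL compound in DMSO. After 16 h at 37 C, LiveBLAzer B/G FRET substrate was applied for 2 h at room temperature and fluorescence read.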

[7] = molecular target: Bile acid receptor (Homo sapiens) (UniProt Q96RI1); assay: qHTS assay for small molecule antagonists of farnesoid X receptor signaling (AID 588526); conditions: HEK293T FXR-UAS-bla, beta-lactamase ratio, antagonist mode; series mostly up to 76.7 µM; further: on the % scale 0 is the no-effect control and ±100 the full control effect
Summary of the method: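 Antagonist mode: titrated compounds tested against chenodeoxycholic acid stimulation (normalized to 50 uM CDCA and DMSO) in GeneBLAzer HEK293T cells for 16 h. Beta-lactamase read by CCF4 fluorescence; IC50 from Hill fits.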

[8] = molecular target: Glucocorticoid receptor (Homo sapiens) (UniProt P04150); assay: qHTS assay for small molecule antagonists of glucocorticoid receptor signaling (AID 588533; active means well fitted inhibition curve with a large enough effect in the signal ratio, with a control signal flat, not every such curve was filed as active; the % refers to the signal ratio;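 further: cells stimulated with 2 nM dexamethasone as agonist; on the % scale 0 is the no-effect control and ±100 the full control effect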); conditions: HeLa MMTV-bla, GRE beta-lactamase ratio, antagonist mode, 18 h; series mostly up to 76.8 µM
Sequence of Glucocorticoid receptor (Homo sapiens) (P04150 whole entry, looked up): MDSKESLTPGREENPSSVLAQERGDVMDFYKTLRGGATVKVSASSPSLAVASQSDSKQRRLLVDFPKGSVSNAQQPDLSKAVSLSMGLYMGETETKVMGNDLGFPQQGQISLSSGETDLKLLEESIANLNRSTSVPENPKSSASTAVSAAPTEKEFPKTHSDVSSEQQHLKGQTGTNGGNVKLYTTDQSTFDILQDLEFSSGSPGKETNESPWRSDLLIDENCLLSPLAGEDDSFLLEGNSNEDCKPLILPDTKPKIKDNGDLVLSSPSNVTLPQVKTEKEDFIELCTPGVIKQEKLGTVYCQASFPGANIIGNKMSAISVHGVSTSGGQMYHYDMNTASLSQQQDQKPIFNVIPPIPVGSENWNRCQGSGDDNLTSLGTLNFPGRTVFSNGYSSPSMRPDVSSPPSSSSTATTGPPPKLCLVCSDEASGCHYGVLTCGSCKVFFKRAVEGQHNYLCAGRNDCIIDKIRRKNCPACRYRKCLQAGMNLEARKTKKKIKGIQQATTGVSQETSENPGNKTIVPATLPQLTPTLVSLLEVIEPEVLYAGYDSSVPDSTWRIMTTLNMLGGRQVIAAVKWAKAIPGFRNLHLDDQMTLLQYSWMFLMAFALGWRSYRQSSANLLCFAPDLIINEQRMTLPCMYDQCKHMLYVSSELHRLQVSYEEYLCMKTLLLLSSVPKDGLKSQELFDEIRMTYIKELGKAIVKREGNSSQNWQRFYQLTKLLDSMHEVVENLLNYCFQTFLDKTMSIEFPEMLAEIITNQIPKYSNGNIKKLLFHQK
Summary of the method: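 Antagonist-mode qHTS: compound titrations added to GRE-bla HeLa cells, then dexamethasone 2 nM final; 18 h, 37 C. CCF4 FRET fluorescence normalized to dexamethasone and DMSO; IC50 from Hill fit.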

[9] = qHTS assay for small molecule antagonists of peroxisome proliferator-activated receptor delta signaling (AID 588535; active means well fitted inhibition curve with a large enough effect in the signal ratio, with a control signal flat, not every such curve was filed as active; the % refers to the signal ratio;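 on max response: cells co-treated with a PPAR-delta agonist as stimulator during compound exposure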); conditions: HEK293T PPARd-UAS-bla, beta-lactamase FRET ratio, 18 h; 460 nm channel
Summary of the method: (§1)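 Cells were seeded at 4000 per well in assay medium containing 2% charcoal/dextran FBS and held 5 hrs at 37 C. Compounds were then added for 18 hrs. CCF4 substrate was applied for 2 hrs at room temperature before fluorescence reading.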

[10] = molecular target: Peroxisome proliferator-activated receptor delta (Homo sapiens) (UniProt Q03181); assay: as above; conditions: HEK293T PPARd-UAS-bla, beta-lactamase FRET ratio, 18 h; series mostly up to 76.7 µM
Sequence of Peroxisome proliferator-activated receptor delta (Homo sapiens) (Q03181 whole entry, looked up): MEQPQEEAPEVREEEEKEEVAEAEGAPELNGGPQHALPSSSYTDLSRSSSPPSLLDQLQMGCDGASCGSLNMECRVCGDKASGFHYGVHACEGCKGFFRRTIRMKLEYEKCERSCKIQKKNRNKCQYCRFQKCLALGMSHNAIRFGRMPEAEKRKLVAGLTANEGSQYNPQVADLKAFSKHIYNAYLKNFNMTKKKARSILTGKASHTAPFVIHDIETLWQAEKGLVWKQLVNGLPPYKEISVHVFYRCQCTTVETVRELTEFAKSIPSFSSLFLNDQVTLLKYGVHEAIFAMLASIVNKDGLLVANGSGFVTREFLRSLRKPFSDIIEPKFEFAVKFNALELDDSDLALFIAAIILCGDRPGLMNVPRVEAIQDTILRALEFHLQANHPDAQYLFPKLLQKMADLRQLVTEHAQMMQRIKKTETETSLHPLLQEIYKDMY
Summary of the method: as §1

[11] = molecular target: Thyroid hormone receptor beta (Homo sapiens) (UniProt P10828); assay: qHTS assay for small molecule antagonists of thyroid hormone receptor beta signaling (AID 588547; active means well fitted inhibition curve with a large enough effect in the signal ratio, with a control signal flat, not every such curve was filed as active; the % refers to the signal ratio); conditions: TR-UAS-bla HEK293, beta-lactamase ratio, antagonist mode, 18 h
Sequence of Thyroid hormone receptor beta (Homo sapiens) (P10828 whole entry, looked up): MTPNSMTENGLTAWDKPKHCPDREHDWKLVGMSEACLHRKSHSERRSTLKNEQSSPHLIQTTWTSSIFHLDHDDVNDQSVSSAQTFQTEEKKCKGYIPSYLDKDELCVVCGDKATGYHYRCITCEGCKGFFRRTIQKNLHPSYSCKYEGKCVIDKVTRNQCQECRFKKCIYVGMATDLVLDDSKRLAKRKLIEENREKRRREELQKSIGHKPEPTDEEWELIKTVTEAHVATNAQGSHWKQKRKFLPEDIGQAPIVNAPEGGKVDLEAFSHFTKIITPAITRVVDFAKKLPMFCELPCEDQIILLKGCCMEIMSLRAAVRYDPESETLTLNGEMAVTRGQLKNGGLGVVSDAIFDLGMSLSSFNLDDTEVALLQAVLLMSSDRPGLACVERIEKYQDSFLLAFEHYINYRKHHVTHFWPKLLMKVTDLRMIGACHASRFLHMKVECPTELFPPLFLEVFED
Summary of the method: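 TR-UAS-bla GripTite HEK293 cells in 2% charcoal/dextran FBS medium; compounds 0.59 nM to 92 uM with T3 at 0.4nM final, 18 h at 37 C. Beta-lactamase read by CCF4 fluorescence (460/530 nm); Hill fits gave IC50 and efficacy.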

[12] = molecular target: Nuclear receptor subfamily 1 group I member 2 (Rattus norvegicus) (UniProt Q9R1A7); assay: qHTS assay for small molecule activators of the rat pregnane X receptor (rPXR) signaling pathway (AID 651751; call rule not given here; further: 0% is about no effect); conditions: rPXR reporter cells, luciferase (One-Glo), 24 h
Sequence of Nuclear receptor subfamily 1 group I member 2 (Rattus norvegicus) (Q9R1A7 whole entry, looked up): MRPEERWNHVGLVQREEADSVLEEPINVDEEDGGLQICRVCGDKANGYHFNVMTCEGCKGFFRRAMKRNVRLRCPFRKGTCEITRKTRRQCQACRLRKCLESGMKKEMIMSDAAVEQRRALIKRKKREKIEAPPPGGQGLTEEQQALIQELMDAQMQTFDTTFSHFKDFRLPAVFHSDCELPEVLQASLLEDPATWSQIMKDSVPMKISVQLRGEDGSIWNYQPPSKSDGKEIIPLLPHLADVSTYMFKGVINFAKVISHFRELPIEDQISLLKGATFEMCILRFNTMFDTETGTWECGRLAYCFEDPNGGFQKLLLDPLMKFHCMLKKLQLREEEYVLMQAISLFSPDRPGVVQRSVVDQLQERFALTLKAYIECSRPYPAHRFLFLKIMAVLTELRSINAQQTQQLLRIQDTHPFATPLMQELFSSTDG

[13] = qHTS assay for small molecule activators of the human pregnane X receptor (PXR) signaling pathway (AID 720659; call rule not given here; further: 0% is about no effect); conditions: DPX-2 HepG2 CYP3A4-luciferase, 24 h; series mostly up to 92.3 µM
[14] = molecular target: Cytochrome P450 3A4 (Homo sapiens) (UniProt P08684); assay: qHTS Assay for Activators of Cytochrome P450 3A4 (AID 885; active means well fitted activation curve with a large enough effect; further: nearly all actives have a fitted effect of over 65% in size); conditions: recombinant CYP3A4, Luciferin-PPXE luminescence, 60 min; series mostly up to 57.1 µM
Sequence of Cytochrome P450 3A4 (Homo sapiens) (P08684 whole entry, looked up): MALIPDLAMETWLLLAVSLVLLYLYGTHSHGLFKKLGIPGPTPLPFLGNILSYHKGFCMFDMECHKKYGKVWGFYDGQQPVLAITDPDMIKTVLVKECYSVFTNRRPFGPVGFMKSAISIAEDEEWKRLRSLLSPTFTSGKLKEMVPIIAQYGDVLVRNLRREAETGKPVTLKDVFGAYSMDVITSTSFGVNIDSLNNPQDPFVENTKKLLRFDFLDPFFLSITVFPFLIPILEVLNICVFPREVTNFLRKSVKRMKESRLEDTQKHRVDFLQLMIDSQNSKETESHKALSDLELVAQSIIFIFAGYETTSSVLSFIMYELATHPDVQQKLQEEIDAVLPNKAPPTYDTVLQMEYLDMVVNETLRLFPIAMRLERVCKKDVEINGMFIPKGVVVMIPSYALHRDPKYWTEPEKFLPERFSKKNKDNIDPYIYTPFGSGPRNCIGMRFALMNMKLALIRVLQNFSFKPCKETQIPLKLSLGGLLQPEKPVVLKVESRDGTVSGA
Summary of the method: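 Signal was normalized against complete inhibition by 57 uM ketoconazole. The reaction used 20nM CYP3A4 with 25uM Luciferin-PPXE, 10-min compound preincubation and a 60-min NADPH-supported step at RT.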

O=S1OC[C@@H]2[C@H](CO1)[C@@]1(Cl)C(Cl)=C(Cl)[C@]2(Cl)C1(Cl)Cl (some centres undefined)
inactive: activation [1] -8.15% and -7.22% | Potency [2] | activation [3] 1.84% and 4.33% | Potency [4] | Potency [5]
active: Potency [6] 24.3 µM

COC(=O)c1ccccc1S(=O)(=O)NC(=O)N(C)c1nc(C)nc(OC)n1
inactive: Potency [7] | activation [3] 1.44% | Potency [8] | Potency [10] | Potency [4] | Potency [5] | activity change % (negative = inhibition) [11] 9.61% | Potency [6] | max response [12] 0.907% | outcome [13]
-42.2%: max response [9]

COP(=O)(OC)Oc1ccc([N+](=O)[O-])cc1
inactive: activation [3] 5.22% | Potency [6] | max response [12] -1.53% | outcome [13]

CCc1ccc(C(=O)NN(C(=O)c2cc(C)cc(C)c2)C(C)(C)C)cc1
inactive: Potency [14] | Potency [8] | Potency [5] | activity change % (negative = inhibition) [11] 18%

COC(=O)NS(=O)(=O)c1ccc(N)cc1
inactive: Potency [8] | Potency [10] | Potency [4] | Potency [5] | activity change % (negative = inhibition) [11] -3.22% and 3.54% | max response [12] 2.14% and -3.25% | outcome [13]
-5.88%: max response [9]

Cc1c(COC(=O)C2C(/C=C(\Cl)C(F)(F)F)C2(C)C)cccc1-c1ccccc1 (centres undefined)
11.3%: max response [9]
inactive: Potency [7] | Potency [10] | Potency [4]

CCNC(=O)NC(=O)/C(C#N)=N/OC
9.94%: max response [9]
inactive: activation [3] -0.507% | Potency [10] | Potency [4] | Potency [5]

CCN(CC)c1nc(C)cc(OP(=S)(OC)OC)n1
inactive: Potency [8] | Potency [10] | Potency [5] | activity change % (negative = inhibition) [11] -11.6% | max response [12] -1.67% | outcome [13]
56.7%: max response [9]
